Hits are enriched below; roughly 3% of the tested compounds scored in any of these assays.
C8 TRAIL sens = caspase-8 TRAIL sensitization; AID 624354; NB7+C8 cells + TRAIL, ATPlite viability luminescence; actives 1% (n = 360,000); inhibition (viability loss, TRAIL sensitization), % at 10 µM;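 active = compounds causing at least 50% loss of cell viability in the single-dose screen, relative to plate controls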
PPC-1+TRAIL kill = kills PPC-1 cancer cells in the presence of TRAIL. actives 0.41% (n = 220,000). PPC-1 cells + TRAIL, ATPLite viability luminescence. cell killing (% activity), % at 4 µM or 5 µM. AID 1443;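 active = cell killing above 50% in the first pass at 4 µM, then a duplicate retest at 5 µM averaging 50% or more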
SENP8 block-1 = SENP8 protease inhibition; Q96LD8; purified SENP8, Z-RLRGG-aminoluciferin cleavage, luminescence; inhibition, % at 10 µM; actives 1.2% (n = 330,000); AID 2540; in the data active = inhibition above about 50%
SENP8 block-2 = SENP8 (human) protease inhibition | inhibition, % at 20 µM | recombinant SENP8, Nedd8 substrate fluorescence | actives 0.64% (n = 360,000) | AID 602440; in the data active = inhibition mostly above about 40%, no sharp cut-off; inactive = mostly below about 27%
SENP7 inh = SENP7 protease inhibition. Q9BQF6. recombinant SENP7, Z-RLRGG-aminoluciferin luminescence, 40 min. inhibition, % at 5 µM. actives 1.5% (n = 330,000);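 active = inhibition above about 50% at the single test dose, limit read from the data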
SENP6 inh = blocks the human protease SENP6; AID 2599; actives 1.8% (n = 330,000); Recombinant SENP6 catalytic domain, aminoluciferin luminescence; inhibition, % at 10 µM; Q9GZR1;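 active = inhibition above about 50% at the single tested dose, limit read from the data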
Target sequence (Q9GZR1 628-1112 limits assumed): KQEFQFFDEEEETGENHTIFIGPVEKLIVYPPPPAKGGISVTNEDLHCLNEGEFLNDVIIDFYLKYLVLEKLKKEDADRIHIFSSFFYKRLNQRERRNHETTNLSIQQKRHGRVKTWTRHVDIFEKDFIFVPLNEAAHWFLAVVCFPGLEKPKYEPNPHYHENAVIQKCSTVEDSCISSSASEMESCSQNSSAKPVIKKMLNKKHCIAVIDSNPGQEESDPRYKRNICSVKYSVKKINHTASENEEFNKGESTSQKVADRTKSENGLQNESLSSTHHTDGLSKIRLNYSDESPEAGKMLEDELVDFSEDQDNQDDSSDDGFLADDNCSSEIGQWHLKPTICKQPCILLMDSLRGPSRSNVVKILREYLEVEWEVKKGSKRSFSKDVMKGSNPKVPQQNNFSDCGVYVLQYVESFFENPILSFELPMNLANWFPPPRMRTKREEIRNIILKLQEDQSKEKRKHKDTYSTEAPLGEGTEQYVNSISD
SENP8 confirm = confirmation of human SENP8 protease inhibitors | shares compounds with SENP7 inh | Recombinant SENP8, Z-RLRGG-aminoluciferin luminescence, 60 min | inhibition, % at 12.5 µM | actives 40% (n = 6,200) | AID 488912;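 active = mean inhibition across replicates above about 50%, limit read from the data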
SENP6 confirm = human SENP6 inhibition, confirmed; inhibition, % at 12.5 µM; recombinant SENP6, Z-RLRGG-aminoluciferin luminescence; AID 488915; actives 58% (n = 6,200); shares compounds with SENP7 inh
SENP7 conf = confirmation of human SENP7 protease inhibitors; shares compounds with SENP7 inh; recombinant SENP7, Z-RLRGG-aminoluciferin luminescence, 40 min; inhibition, % at 12.5 µM; actives 69% (n = 6,200)
Casp3 select = caspase-3 inhibition (SENP selectivity assay); AID 488918; shares compounds with SENP7 inh; inhibition, % at 12.5 µM; actives 60% (n = 6,200); purified caspase-3, Z-DEVD-aminoluciferin luminescence, 60 min;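 active = mean inhibition above about 50%, limit read from the data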
Target sequence (P42574 28-227 limits assumed): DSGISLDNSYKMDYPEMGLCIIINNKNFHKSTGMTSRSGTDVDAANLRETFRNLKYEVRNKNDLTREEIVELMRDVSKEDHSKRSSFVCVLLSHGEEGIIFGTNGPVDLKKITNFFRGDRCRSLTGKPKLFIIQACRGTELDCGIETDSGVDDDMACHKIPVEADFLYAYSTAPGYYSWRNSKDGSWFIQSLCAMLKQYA
SENP luc ctr = luminescence interference (SENP counter-screen); shares compounds with SENP7 inh; Pre-incubated SENP8/Z-RLRGG-aminoluciferin, luciferase luminescence interference; AID 488919; inhibition, % at 12.5 µM; actives 39% (n = 6,200);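 active = mean inhibition above about 50% when retested at one dose, limit read from the data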
A number is an active result; - = inactive; . = not tested or not shown.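 The calls were made as follows, unless noted: active = mean inhibition above about 50% in the one-dose retest (limit read from the data); inactive = the rest.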

SMILES | C8 TRAIL sens | PPC-1+TRAIL kill | SENP8 block-1 | SENP8 block-2 | SENP7 inh | SENP6 inh | SENP8 confirm | SENP6 confirm | SENP7 conf | Casp3 select | SENP luc ctr
O=C1/C(=C/c2ccc(O)cc2)SC(=S)N1CC1CCCO1 (stereo unspecified) | - | - | - | - | - | - | . | . | . | . | .
COc1ccc(CCN(C)C(=O)CSc2nc3ccccc3c(=O)n2CC2CCCO2)cc1OC (stereo unspecified) | - | . | . | - | . | . | . | . | . | . | .
CCn1c(SCC(=O)NC(=O)c2ccccc2OC)nc2ccccc21 | - | . | - | - | - | - | . | . | . | . | .
CCCCCCCCCC(=O)OCC(O)CO (stereo unspecified) | - | - | - | - | - | - | . | . | . | . | .
CCCOc1cc2c(C#N)c(N3CCCC3)nc(N)c2c(N)n1 | - | . | 67 | - | 61 | 85 | - | 75 | - | . | -
COc1ccc(/C(N)=N/OC(=O)c2ccc3c(c2)OCO3)cc1 | - | - | - | - | 68.4 | - | - | - | - | - | -
CC(C)(C)OC(=O)N1CCC(c2c(C(=O)NCC3CCN(C4CCCC4)C3)cnn2-c2ccc(F)cc2)CC1 (stereo unspecified) | - | . | - | - | 56 | - | - | - | - | - | -
Cc1ccsc1/C=N/Nc1nc(=O)[nH]nc1C | - | - | 80 | - | 89 | 91 | 86 | 87 | 98 | 96 | 71
CCOC(=O)c1sc(NC(=S)NC(=O)c2ccccc2)nc1C | - | - | - | - | - | - | . | . | . | . | .
O=C(Nc1nccs1)c1ccc2c(c1)OCO2 | - | . | - | - | - | 63 | - | - | 68 | 67 | -
O=C(NC(=S)NC1CCS(=O)(=O)C1)c1ccccc1 (stereo unspecified) | - | . | - | - | - | - | . | . | . | . | .
Cc1cccc(N/C=C/C(=O)c2ccc(Cl)cc2)c1 | - | . | 66 | - | 89 | 73 | - | - | - | - | -
Cc1ccc(C(=O)OCC(=O)Nc2ccccc2Cl)c(O)c1 | - | - | - | - | 66 | - | - | - | - | - | -
CC1CCCC(C)N1C(=O)/C=C/c1ccc(S(=O)(=O)N2CCOCC2)cc1 (stereo unspecified) | - | . | - | - | - | - | . | . | . | . | .
O=S(=O)(c1ccccc1)c1ccc(NCc2ccco2)cc1 | - | - | - | - | - | - | . | . | . | . | .
O=C1C(=O)c2ccccc2C(O)=C1c1ccccc1F | - | - | - | - | - | - | . | . | . | . | .
O=C(Nc1ccc(F)cc1)Nc1cccnc1Cl | - | . | 77 | - | 85 | 81 | - | 78 | 96 | 88 | 81
CC(C)NC(=O)c1ccc(COc2cc(Cl)ccc2Cl)o1 | - | . | - | - | - | - | . | . | . | . | .
C/C(=N\NC(=O)c1ccc(F)cc1)c1cccc(NC(=O)c2cccc(F)c2)c1 | - | . | - | - | - | - | . | . | . | . | .
c1ccc2c(c1)oc1c(Nc3ccc4c(c3)OCCO4)ncnc12 | - | - | 85 | - | 92 | 92 | - | 79 | 90 | 60 | -
O=C(O)c1cc(N=Cc2c(O)c3ccccc3oc2=O)ccc1O | - | . | 74.0 | - | 90.9 | 93.7 | 93.1 | 86.0 | 100.9 | - | 94.8
CCN1CCN(C(=O)/C=C/c2ccc(C(C)C)cc2)CC1 | - | . | - | - | - | - | . | . | . | . | .
COc1ccc(/C=N/Nc2cc(N3CCCC3)nc(N3CCCC3)n2)cc1 | - | - | - | - | - | 52 | - | 51 | - | - | -
CCOC(=O)Cc1csc(NC(=O)c2ccoc2C)n1 | - | - | 74.1 | - | 88.7 | 88.1 | 84.2 | 83.6 | 94.4 | 93.3 | 83.0
COc1cccc(/C=C/c2ccc3cccc(O)c3n2)c1OC | - | . | - | - | - | 58 | 52 | - | 89 | 52 | -
SMILES | C8 TRAIL sens | PPC-1+TRAIL kill | SENP8 block-1 | SENP8 block-2 | SENP7 inh | SENP6 inh | SENP8 confirm | SENP6 confirm | SENP7 conf | Casp3 select | SENP luc ctr
O=C(COC(=O)c1ccc(O)cc1)Nc1ccc2c(c1)OCCO2 | - | . | - | - | - | - | . | . | . | . | .
COc1ccccc1N(CCC#N)C(=S)Nc1ccc(S(=O)(=O)N2CCOCC2)cc1 | - | . | - | - | - | - | . | . | . | . | .
CCOC(=O)C1=C(COC(=O)c2ccc([N+](=O)[O-])s2)NC(=O)NC1C (stereo unspecified) | - | . | 76 | - | - | 75 | 82 | 87 | 52 | - | -
Fc1ccccc1-c1nc(-c2ccc(-c3nn[nH]n3)cc2)no1 | - | . | 96 | - | 92 | 97 | 98 | 98 | 102 | 96 | 98
COc1ccc(N2CCN(C(=O)c3ccc4c(c3)CC(c3ccccc3)OC4=O)CC2)cc1 (stereo unspecified) | - | . | - | - | - | - | . | . | . | . | .
Cc1cc(C)c(O)c(-c2cc(C(=O)Nc3cccnc3)[nH]n2)c1 | - | - | - | - | - | 68 | - | - | 73 | - | -
O=C(/C=C/c1ccccc1O)c1ccc(Cl)cc1 | - | - | - | - | - | 67 | - | 55 | - | - | 56
C/C(=N\NC(=O)c1cccc(N/N=C(\C)c2ccco2)c1)c1ccco1 | - | - | . | - | . | . | . | . | . | . | .
O=C1/C(=C/c2cccc([N+](=O)[O-])c2)Oc2cc(O)ccc21 | - | . | 54.4 | - | - | 67.4 | - | - | - | - | -
Cc1ccc(C(=O)N2c3ccccc3CC2C)o1 (stereo unspecified) | - | - | 90 | - | 94 | 85 | 94 | 96 | 101 | 97 | 83
Cc1cccc(OCc2nc3ccccc3n2C)c1 | - | . | - | - | - | - | . | . | . | . | .
Cc1ccc2oc(-c3cccc(NC(=O)Cc4cccs4)c3)nc2c1 | - | - | - | - | 75 | - | - | - | - | - | -
CC1(c2ccc(OC(F)F)cc2)NC(=O)N(CC(=O)Nc2cccc(F)c2)C1=O (stereo unspecified) | - | . | - | - | - | - | . | . | . | . | .
COc1ccc(-c2noc(-c3ccc(Cl)cc3)n2)cc1 | . | - | - | . | - | - | . | . | . | . | .
O=C(NCCc1nc(-c2ccc(F)cc2)no1)c1ccc(F)cc1 | - | . | - | - | - | - | . | . | . | . | .
O=C1c2ccccc2C(=O)C1(CO)c1ccc(OC(F)F)cc1 | 79 | . | 94 | - | - | 94 | - | 98 | 103 | 96 | 57
c1ccc(-c2nc(-c3nccc4ccccc34)oc2-c2ccccc2)cc1 | - | - | 64 | - | 85 | 86 | - | - | 61 | 76 | 65
O=c1cc(-c2ccccc2)[nH]n1-c1nc2ccccc2[nH]1 | - | - | - | - | - | 65 | - | 52 | 85 | 78 | -

Source: PubChem BioAssay (Sanford-Burnham Center for Chemical Genomics)
